Test results as given in the OligoGym collection.

Each sequence was assayed against C7orf11 (assay: pooled miR-30 sensor sort-seq; sequence = guide strand). Conditions: shRNA.
Further: reference of the scale not given here.

Row | Sequence | sensor-assay potency score (higher = more potent)
1 | TAAATGTTGCAAGTTATCCTAC | 0.0898
2 | ATATCCACTACAGATACTGGTT | -0.708
3 | TTTTTTCTCTAACACGCCCTGA | -0.403
4 | TCCAACTCATTAGACATTCTTT | -1.12
5 | TCTAATATCAACAATACCTGAT | 0.0324
6 | TTTGAGTATTGCTGTATTGTTG | -0.804
7 | TTGGCTTATATCCACTACAGAT | -1.16
8 | TTATATCCACTACAGATACTGG | -1.05
9 | TTGAGTATTGCTGTATTGTTGG | -0.097
10 | TTTTTCTCTAACACGCCCTGAT | 0.0567
11 | TAATTATCCAATCAAAGTCATC | -1.65
12 | TTCTTTTTTCTCTAACACGCCC | -0.504

What follows are sequences tested against C7orf47 in the same assay as above. Conditions: shRNA.

Row | Sequence | sensor-assay potency score (higher = more potent)
13 | TAGCGTTTCTGGGTCACACAAG | -0.834
14 | TCACACAAGATGGTCATGTCTG | -0.315
15 | TCATAAAATAGCGTTTCTGGGT | -0.72
16 | AAGATGGTCATGTCTGGCCCAG | -1.42
17 | TGGGTCACACAAGATGGTCATG | -1.71
18 | TTTCTGGGTCACACAAGATGGT | -1.07
19 | TTCTGGGTCACACAAGATGGTC | -1.8
20 | TAACACAAAAATACGAACTAGC | 0.2
21 | TAGTTTAACACAAAAATACGAA | -0.764
22 | TAAAATAGCGTTTCTGGGTCAC | 0.138
23 | TGGAGATTCATAAAATAGCGTT | -0.725
24 | ATTCATAAAATAGCGTTTCTGG | -0.587

Each sequence was assayed against C7orf69 in the same assay as above. Conditions: shRNA.

Row | Sequence | sensor-assay potency score (higher = more potent)
25 | TAGTTTGACAAAACTTGTAGAG | -0.507
26 | AAAACTTGTAGAGAAGTCCAGA | -0.425
27 | TTCAGCTCTCCTATCCGTGCAA | 0.252
28 | TTGATAGTTTGACAAAACTTGT | -1.4
29 | TTTGATAGTTTGACAAAACTTG | -0.171
30 | AAGTCCAGAGTTAAGAACCAGC | -0.81
31 | TTGCTCTGCATTTGATAGTTTG | -1.46
32 | TTTGCTCTGCATTTGATAGTTT | -0.51
33 | TTTCCATCCATGACCAACTTTT | -0.995
34 | ATAGTTTGACAAAACTTGTAGA | -0.39
35 | TGATAGTTTGACAAAACTTGTA | -0.512
36 | TTGTAGAGAAGTCCAGAGTTAA | -1.47

The sequences below were run against C8B in the same assay as above. Conditions: shRNA.

Row | Sequence | sensor-assay potency score (higher = more potent)
37 | TATTTTAAAACCAAAACTGAAA | -1.26
38 | TTGCCCTTGCATGAACTCCAGG | -1.15
39 | TTTGTCTTGTCTTACGTCTTCC | -0.213
